Test results as given in PubChem BioAssay (Tox21).
Results filed as inconclusive are left out. The source made the active and inactive calls. Unless noted, calls follow the shape of the dose curve; as a rule, active = well fitted curve in the direction sought with a large enough effect in the repeat runs; inconclusive = weak or mixed curves; inactive = no such curve, though single readings can be large; an effect the other way counts as inactive or inconclusive.

What was measured:
[1] = biological target: Aryl hydrocarbon receptor (Homo sapiens) (UniProt P35869); assay: qHTS assay to identify small molecule that activate the aryl hydrocarbon receptor (AhR) signaling pathway (AID 743085);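 also: HG2L7.5c1 human HepG2 liver cells with stably integrated DRE-driven firefly reporter; series mostly up to about 70 µM; nearly all actives have a fitted effect of over 15% in size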
Chain of Aryl hydrocarbon receptor (Homo sapiens) (P35869 whole entry, looked up): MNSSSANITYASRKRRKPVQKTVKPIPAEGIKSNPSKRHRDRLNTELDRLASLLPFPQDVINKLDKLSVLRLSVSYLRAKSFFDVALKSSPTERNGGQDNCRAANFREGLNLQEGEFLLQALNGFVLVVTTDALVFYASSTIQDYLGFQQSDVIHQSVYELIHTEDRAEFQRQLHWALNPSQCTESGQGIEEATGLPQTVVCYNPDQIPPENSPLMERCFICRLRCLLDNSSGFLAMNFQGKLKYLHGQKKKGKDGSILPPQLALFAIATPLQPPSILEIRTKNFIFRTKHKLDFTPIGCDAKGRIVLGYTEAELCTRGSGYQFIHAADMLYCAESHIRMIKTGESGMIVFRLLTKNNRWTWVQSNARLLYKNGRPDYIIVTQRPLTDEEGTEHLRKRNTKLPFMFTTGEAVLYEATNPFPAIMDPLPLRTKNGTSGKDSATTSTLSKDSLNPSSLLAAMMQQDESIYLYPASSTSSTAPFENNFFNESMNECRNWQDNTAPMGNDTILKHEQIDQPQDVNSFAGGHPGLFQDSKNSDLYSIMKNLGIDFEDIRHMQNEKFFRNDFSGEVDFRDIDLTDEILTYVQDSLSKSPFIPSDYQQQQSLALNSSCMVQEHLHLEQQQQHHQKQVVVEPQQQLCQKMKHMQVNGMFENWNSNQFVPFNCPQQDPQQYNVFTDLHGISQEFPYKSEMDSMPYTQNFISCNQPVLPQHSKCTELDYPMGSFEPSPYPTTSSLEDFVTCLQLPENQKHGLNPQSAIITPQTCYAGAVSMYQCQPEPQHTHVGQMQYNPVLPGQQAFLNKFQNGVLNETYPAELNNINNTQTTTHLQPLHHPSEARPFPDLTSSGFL
In short: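 AhR agonist activity is inferred from enhanced light output of a DRE-controlled firefly luciferase reporter in HepG2 cells, measured with ONE-Glo following 24 h treatment at 37C.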

[2] = qHTS assay to identify small molecule that activate the aryl hydrocarbon receptor (AhR) signaling pathway - cell viability counter screen (AID 743086);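 also: HepG2 liver cells carrying the AhR DRE luciferase reporter; series mostly up to about 70 µM; nearly all actives have a fitted effect of over 45% in size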
In short: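 Cytotoxicity counter screen: CellTiter-Fluor signal (30 min, 37 C) in 4000 HepG2 cells/well carrying the DRE-luciferase reporter, following 24 h compound exposure at 37 C.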

[3] = biological target: Peroxisome proliferator-activated receptor gamma (Homo sapiens) (UniProt P37231); assay: qHTS assay to identify small molecule agonists of the peroxisome proliferator-activated receptor gamma (PPARg) signaling pathway (AID 743094; active = well fitted activation curve with a large enough effect in the signal ratio in the repeat runs, not every such curve was filed as active; the % refers to the signal ratio)
Chain of Peroxisome proliferator-activated receptor gamma (Homo sapiens) (P37231 whole entry, looked up): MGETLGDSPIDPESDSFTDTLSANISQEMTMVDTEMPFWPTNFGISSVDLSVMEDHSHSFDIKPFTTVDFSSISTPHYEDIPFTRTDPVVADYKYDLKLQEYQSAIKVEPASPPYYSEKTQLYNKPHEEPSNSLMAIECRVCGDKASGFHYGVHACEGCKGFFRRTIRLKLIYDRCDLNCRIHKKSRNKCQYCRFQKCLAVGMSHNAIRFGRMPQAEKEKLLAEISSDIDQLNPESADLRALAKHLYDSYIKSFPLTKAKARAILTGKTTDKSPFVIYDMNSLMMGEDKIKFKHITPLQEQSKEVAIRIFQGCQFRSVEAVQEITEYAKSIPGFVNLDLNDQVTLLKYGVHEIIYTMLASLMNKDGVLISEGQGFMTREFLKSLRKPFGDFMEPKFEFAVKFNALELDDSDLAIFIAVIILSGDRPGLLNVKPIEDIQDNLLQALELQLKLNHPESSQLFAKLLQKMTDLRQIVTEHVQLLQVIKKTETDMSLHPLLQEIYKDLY
In short: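 Following 5 h plating at 37C, PPARg-bla HEK293H cells receive compound or DMSO for 17 h; fluorescence intensity is recorded after LiveBLAzer B/G loading for 1 h at room temperature.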

[4] = biological target: Peroxisome proliferator-activated receptor gamma (Homo sapiens) (UniProt P37231); assay: qHTS assay to identify small molecule antagonists of the peroxisome proliferator-activated receptor gamma (PPARg) signaling pathway (AID 743191; calls by dose curve; also: series mostly up to about 63 µM; nearly all actives have a fitted effect of over 30% in size)
In short: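 Beta-lactamase reporter under UAS control in HEK293H PPARg-bla cells; compound treatment 17 h at 37C. Read-out: fluorescence intensity after 1 h room-temperature incubation with LiveBLAzer B/G FRET substrate.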

[5] = qHTS assay to identify small molecule antagonists of the peroxisome proliferator-activated receptor gamma (PPARg) signaling pathway - cell viability counter screen (AID 743194); also: nearly all actives have a fitted effect of over 55% in size
In short: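 Viability was measured as CellTiter-Glo luminescence in GeneBLAzer PPARg UAS-bla HEK293H cells. These cells had been exposed 17 h at 37 C to compounds together with rosiglitazone at 50 nM final, with the beta-lactamase readout taken in the same wells.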

[6] = qHTS assay for small molecule agonists of the antioxidant response element (ARE) signaling pathway - cell viability counter screen (AID 743203; calls by dose curve; also: nearly all actives have a fitted effect of over 55% in size)
In short: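 Compounds in DMSO were pinned onto ARE-bla HepG2 cells plated 5 hrs earlier at 2,000 cells/well. Sixteen hours later at 37C/5% CO2, CellTiter-Glo was added and luminescence measured after 30 min at room temperature.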

[7] = qHTS assay for small molecule activators of the heat shock response signaling pathway - cell viability counter screen (AID 743209); also: nearly all actives have a fitted effect of over 50% in size
In short: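 Counter screen for cytotoxicity in HeLa HSE-bla reporter cells. Treatment was 5 h at 37 C; viability was detected by luminescent ATP assay (CellTiter-Glo) in the same wells as the beta-lactamase read.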

[8] = qHTS assay for small molecule activators of the heat shock response signaling pathway (AID 743210; active = well fitted activation curve with a large enough effect in the signal ratio in the repeat runs, with a control signal flat, not every such curve was filed as active; the % refers to the signal ratio;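 also: HeLa cells with beta-lactamase reporter driven by heat shock elements; series mostly up to about 63 µM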)
In short: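 In HSE-bla HeLa cells, 5 h compound incubation (37 C) precedes addition of LiveBLAzer B/G substrate; after 2.5 h at room temperature, fluorescence intensity indicates reporter induction.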

[9] = qHTS assay to identify small molecule agonists of the peroxisome proliferator-activated receptor delta (PPARd) signaling pathway - cell viability counter screen (AID 743211); also: nearly all actives have a fitted effect of over 55% in size
In short: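 qHTS cell viability: PPARd-bla HEK293H; 17 h cpd, 37C; CellTiter-Glo, luminescence at 30 min RT.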

[10] = biological target: Peroxisome proliferator-activated receptor delta (Homo sapiens) (UniProt Q03181); assay: qHTS assay to identify small molecule agonists of the peroxisome proliferator-activated receptor delta (PPARd) signaling pathway (AID 743212; calls by dose curve)
Chain of Peroxisome proliferator-activated receptor delta (Homo sapiens) (Q03181 whole entry, looked up): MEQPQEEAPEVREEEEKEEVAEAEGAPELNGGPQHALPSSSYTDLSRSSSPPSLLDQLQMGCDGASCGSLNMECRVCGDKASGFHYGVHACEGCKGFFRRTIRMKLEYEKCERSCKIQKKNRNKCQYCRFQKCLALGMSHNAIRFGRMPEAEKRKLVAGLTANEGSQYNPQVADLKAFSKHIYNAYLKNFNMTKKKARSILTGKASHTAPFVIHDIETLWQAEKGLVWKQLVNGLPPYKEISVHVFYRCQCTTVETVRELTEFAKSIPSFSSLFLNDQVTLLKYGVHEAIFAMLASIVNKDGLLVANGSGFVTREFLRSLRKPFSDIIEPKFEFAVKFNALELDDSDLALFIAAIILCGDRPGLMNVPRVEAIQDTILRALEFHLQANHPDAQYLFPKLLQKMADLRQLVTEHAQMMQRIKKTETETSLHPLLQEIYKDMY
In short: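 HEK293H UAS-bla reporter cells, human PPARd system; compounds delivered in DMSO after 5 h plating, then at 37 C. Beta-lactamase FRET read, 2 h RT substrate step.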

[11] = qHTS assay to identify small molecule antagonists of the peroxisome proliferator-activated receptor delta (PPARd) signaling pathway - cell viability counter screen (AID 743213); also: nearly all actives have a fitted effect of over 50% in size
In short: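 HEK293H PPARd UAS-bla cells, 5 h pre-incubation, compound + L165041 300 nM final, 17 h 37 C; B/G FRET substrate 2 h RT; then CellTiter-Glo 30 min RT, luminescence.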

[12] = biological target: Peroxisome proliferator-activated receptor delta (Homo sapiens) (UniProt Q03181); assay: qHTS assay to identify small molecule antagonists of the peroxisome proliferator-activated receptor delta (PPARd) signaling pathway (AID 743215; active = well fitted inhibition curve with a large enough effect in the signal ratio in the repeat runs, not every such curve was filed as active; the % refers to the signal ratio;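 also: cells stimulated with agonist L165041 at 300 nM final during compound exposure; series mostly up to about 62 µM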)
In short: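 With L165041 present at 300 nM final, compounds were incubated 17 h at 37 C on PPARd UAS-bla HEK293H cells. A FRET-based beta-lactamase substrate was then applied for 2 h at room temperature and fluorescence intensity recorded.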

[13] = biological target: Bile acid receptor (Homo sapiens) (UniProt Q96RI1); assay: qHTS assay to identify small molecule antagonists of the farnesoid-X-receptor (FXR) signaling pathway (AID 743217; active = well fitted inhibition curve with a large enough effect in the signal ratio in the repeat runs, not every such curve was filed as active; the % refers to the signal ratio)
Chain of Bile acid receptor (Homo sapiens) (Q96RI1 whole entry, looked up): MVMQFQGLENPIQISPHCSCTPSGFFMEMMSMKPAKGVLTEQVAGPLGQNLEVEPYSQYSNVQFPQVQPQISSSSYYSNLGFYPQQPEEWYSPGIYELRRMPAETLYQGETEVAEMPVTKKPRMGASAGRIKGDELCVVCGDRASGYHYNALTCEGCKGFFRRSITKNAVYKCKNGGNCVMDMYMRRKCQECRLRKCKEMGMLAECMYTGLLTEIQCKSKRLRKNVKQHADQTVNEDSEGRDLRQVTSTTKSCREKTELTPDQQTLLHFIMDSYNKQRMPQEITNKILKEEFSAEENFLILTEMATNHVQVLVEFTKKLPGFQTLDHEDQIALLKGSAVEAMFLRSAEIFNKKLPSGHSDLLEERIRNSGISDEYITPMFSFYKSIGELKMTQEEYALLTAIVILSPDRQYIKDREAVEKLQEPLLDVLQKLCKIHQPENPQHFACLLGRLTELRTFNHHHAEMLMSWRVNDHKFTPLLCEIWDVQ
In short: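 In this cell-based antagonist screen, inhibition of CDCA-driven (50 uM final) UAS-beta-lactamase expression in HEK 293T cells was measured by FRET fluorescence following 16 h compound exposure at 37 °C.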

[14] = qHTS assay to identify small molecule agonists of the farnesoid-X-receptor (FXR) signaling pathway - cell viability counter screen (AID 743218); also: nearly all actives have a fitted effect of over 45% in size
In short: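 After 16 h at 37 C with test compounds, FXR-bla HEK 293T cells were given LiveBLAzer B/G substrate for 2 h at RT and then CellTiter-Glo; luminescence was taken after 30 min.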

[15] = biological target: Bile acid receptor (Homo sapiens) (UniProt Q96RI1); assay: qHTS assay to identify small molecule agonists of the farnesoid-X-receptor (FXR) signaling pathway (AID 743220; active = well fitted activation curve with a large enough effect in the signal ratio in the repeat runs, not every such curve was filed as active; the % refers to the signal ratio)
In short: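 Beta-lactamase reporter under UAS control in GeneBLAzer FXR HEK 293T cells (5000/well) measured with LiveBLAzer FRET substrate after 2 h at room temperature. Compound exposure lasted 16 h at 37C.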

[16] = biological target: Vitamin D3 receptor (Homo sapiens) (UniProt P11473); assay: qHTS assay to identify small molecule agonists of the vitamin D receptor (VDR) signaling pathway (AID 743222; calls by dose curve)
Chain of Vitamin D3 receptor (Homo sapiens) (P11473 whole entry, looked up): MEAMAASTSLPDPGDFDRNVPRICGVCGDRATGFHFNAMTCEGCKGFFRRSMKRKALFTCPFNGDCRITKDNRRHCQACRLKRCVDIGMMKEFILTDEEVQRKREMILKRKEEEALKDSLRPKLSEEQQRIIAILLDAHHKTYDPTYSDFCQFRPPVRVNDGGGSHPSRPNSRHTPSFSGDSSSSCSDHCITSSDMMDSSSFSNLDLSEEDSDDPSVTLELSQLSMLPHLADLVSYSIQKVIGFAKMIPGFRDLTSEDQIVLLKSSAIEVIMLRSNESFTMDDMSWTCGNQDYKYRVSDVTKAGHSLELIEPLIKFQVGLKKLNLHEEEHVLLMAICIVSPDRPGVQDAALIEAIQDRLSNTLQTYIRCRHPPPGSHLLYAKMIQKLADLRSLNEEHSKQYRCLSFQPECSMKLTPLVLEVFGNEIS
In short: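 VDR-bla cells were seeded, left 4 h, treated with compounds in DMSO for 16 h, incubated 2 h at RT with B/G FRET substrate, and read for fluorescence.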

[17] = biological target: Vitamin D3 receptor (Homo sapiens) (UniProt P11473); assay: qHTS assay to identify small molecule antagonists of the vitamin D receptor (VDR) signaling pathway (AID 743223; active = well fitted inhibition curve with a large enough effect in the signal ratio in the repeat runs, not every such curve was filed as active; the % refers to the signal ratio)
In short: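 Reporter line VDR-bla; stimulus 1alpha,25-(OH)2 vitamin D3, 3 nM final; compound co-addition, 16 h 37C/5% CO2; LiveBLAzer B/G substrate 2 h RT; fluorescence intensity.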

[18] = qHTS assay to identify small molecule agonists of the vitamin D receptor (VDR) signaling pathway - cell viability counter screen (AID 743224); also: series mostly up to about 63 µM; nearly all actives have a fitted effect of over 50% in size
In short: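 Here cell health was gauged by luminescent ATP detection (CellTiter-Glo, 30 min RT) in VDR-bla cells that had been incubated with test compounds for 16 h at 37C and 5% CO2.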

[19] = qHTS assay to identify small molecule antagonists of the farnesoid-X-receptor (FXR) signaling pathway - cell viability counter screen (AID 743221; active = well fitted cell-killing curve with a large enough effect in the repeat runs, not every such curve was filed as active; also: nearly all actives have a fitted effect of over 50% in size)
In short: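 After a 5 h settling period, FXR-bla HEK 293T cells receive compound and chenodeoxycholic acid (50 uM final) and incubate 16 h at 37 C; CellTiter-Glo luminescence, read after 30 min at room temperature, reports cell viability.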

[20] = qHTS assay for small molecule agonists of the antioxidant response element (ARE) signaling pathway (AID 743202; active = well fitted activation curve with a large enough effect in the signal ratio in the repeat runs, not every such curve was filed as active; the % refers to the signal ratio)
In short: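 An ARE-responsive beta-lactamase gene stably integrated in HepG2 cells serves as reporter. After 5 h plating and 16 h compound incubation at 37 C, fluorescence of the B/G FRET substrate was measured.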

Measured: Potency

Cc1ccccc1Br
not listed: [19] | [20]
inactive: all other assays above

CC(C)[N+](C)(C)CC(O)COc1cccc2ccccc12 (centres undefined)
not listed: [12] | [13] | [14] | [15] | [16] | [17] | [20]
inactive: all other assays above

CC1=CC(=O)CCC1
not listed: [12] | [13] | [15] | [16] | [17] | [20]
inactive: all other assays above

COC(=O)CCCC(=O)O
not listed: [13] | [15] | [17] | [20]
inactive: all other assays above

CC1(C)SC(C)(C)SC(C)(C)S1
not listed: [4] | [17]
inactive: all other assays above

CC(=O)c1ccc(C)cc1
not listed: [4] | [12] | [13] | [15] | [19]
inactive: all other assays above

CCCCCCOC(=O)c1ccccc1O
not listed: [4] | [19]
inactive: all other assays above

CCCC=O
not listed: [9] | [11] | [13] | [15] | [17] | [20]
inactive: all other assays above

CCCCc1ccc2cccc(S(=O)(=O)O)c2c1
not listed: [7] | [9] | [12] | [13] | [15] | [18] | [20]
inactive: all other assays above
